Records with an inconclusive call do not appear. Activity calls are given as the source filed them. Calls follow the shape of the dose curve; as a rule, active = well fitted inhibition curve with a large enough effect; inconclusive = small, poorly fitted or top-dose-only effect; inactive = no such curve, though single readings can be large or run the other way.
Tested on: Zika virus NS2B-NS3 protease (linked construct)
Test: Primary screen NINDS Rhodamine qHTS for Zika virus inhibitors (AID 1347160); also: nearly all actives have a fitted effect of over 55% in size
Conditions: purified NS2B-NS3 protease, Rhodamine110 substrate fluorescence; series mostly up to 57.1 µM; activity change, negative = inhibition: at the top concentration
How it was run: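 Aprotinin served as in-plate control. Conditions: 25 nM linked NS2B-NS3, pH 8.0 Tris buffer, titrated compounds, 15 min preincubation and 15 min reaction with 1.5 microM Rhod110 substrate at room temperature.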
% is scaled to controls: 0 for no effect and ±100 for the full control effect; potency is read from the fitted curve at half-maximal effect.

SMILES | activity change, negative = inhibition | Potency | outcome
C[C@]12CC[C@H]3[C@@H]([C@H](O)CC4=CC(=O)CC[C@@]43C)[C@@H]1CC[C@@H]2O | 11.5% (inactive) |  | 
CCCCCOc1cc2c(cc1-c1cc(/C=C/C(=O)O)ccc1O)C(C)(C)CCC2(C)C |  | 3.16 µM (active) | 
CN1[C@H]2C[C@H](OC(=O)[C@H](CO)c3ccccc3)C[C@@H]1[C@@H](O)C2 | 2.1% (inactive) |  | 
COc1ccc2[nH]cc(CCN)c2c1 | 18.9% [at 112 µM] (inactive) |  | 
C/C=C(\C)C(=O)OC1C(C)OC(OC2C(C)OC(OC3CCC4(C)C(=CCC5C4CCC4(C)C(C(C)OC6OC(COC7OC(CO)C(O)C(O)C7O)C(O)C(O)C6O)CCC54O)C3)CC2OC)C(O)C1OC (stereo not given) | -8.17% [at 15.1 µM] (inactive) |  | 
CCN1C[C@]2(COC(=O)c3ccccc3N3C(=O)C[C@H](C)C3=O)CC[C@H](OC)[C@@]34[C@@H]5C[C@H]6[C@H](OC)[C@@H]5[C@](O)(C[C@@H]6OC)[C@](O)([C@@H](OC)[C@H]23)[C@@H]14 | 25% (inactive) |  | 
C=C(C)[C@H]1O[C@H]2CC[C@@]3(C)[C@@](O)(CC[C@H]4[C@@H]5OC(C)(C)[C@H]6C[C@@H]7C(=C)Cc8c(Cl)cc9[nH]c(c5c9c8[C@@]76O)[C@@]43C)[C@]23O[C@@H]3[C@H]1O | -9.91% [at 15.1 µM] (inactive) |  | 
CN1CCC[C@@H]1Cc1c[nH]c2ccc(Nc3ncccc3[N+](=O)[O-])cc12 |  |  | inactive
COC1=CC(=O)O[C@@H](CCc2ccccc2)C1 | 22.4% (inactive) |  | 
CCC(C)(OC(C)=O)C(=O)O[C@H]1[C@H](OC(C)=O)C[C@@H]2[C@@](C)([C@@H]3C[C@H]4C=CO[C@H]4O3)[C@H](C)C[C@H](OC(C)=O)[C@@]2(COC(C)=O)[C@@]12CO2 (stereo not given in full) | -8.79% [at 15.1 µM] (inactive) |  | 
